GDH-TPI inh = GDH-TPI coupling enzyme inhibitors, primary screen, artefact control for M. tuberculosis FBA inhibitor project, biochemical, absorbance, full deck | GDH-TPI coupled enzyme counterscreen, NADH absorbance | 360,000 tested, 1.2% active | inhibition, % at 4.8 µM;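 further: 0% = DMSO wells and 100% = wells lacking the enzyme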
Vc quorum ag = inducers of Vibrio cholerae quorum light production without autoinducers, primary screen, BH1578 luxS cqsA deficient, single point | V. cholerae BH1578 lux reporter, luminescence, 6 h | activation, % at 18.7 µM | 350,000 tested, 0.16% active | AID 588436, 2011; in the data active means activation mostly above about 9.7%, no sharp cut-off
Mtb FBA inh = Mtb FBA enzyme inhibitors, primary screen, biochemical, fluorescence, strain H37Rv; purified M. tuberculosis FBA, fluorescence read-out; inhibition, % at 1 µM; 360,000 tested, 2.3% active; in the data active means inhibition above about 27%;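 further: 0% = vehicle and 100% = reference inhibitor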
Target sequence (P9WQA3 whole entry, looked up): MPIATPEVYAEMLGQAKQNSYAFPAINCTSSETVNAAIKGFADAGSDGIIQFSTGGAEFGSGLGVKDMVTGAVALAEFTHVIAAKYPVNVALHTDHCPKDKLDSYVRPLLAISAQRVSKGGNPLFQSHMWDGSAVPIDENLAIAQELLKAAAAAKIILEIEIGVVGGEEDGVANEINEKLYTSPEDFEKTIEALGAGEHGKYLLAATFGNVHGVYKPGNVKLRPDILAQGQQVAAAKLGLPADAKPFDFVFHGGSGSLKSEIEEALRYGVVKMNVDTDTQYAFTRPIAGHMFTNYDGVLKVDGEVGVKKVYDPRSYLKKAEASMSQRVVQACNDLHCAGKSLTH
CCHFV vOTU inh = CCHFV vOTU protease inhibitors, primary screen, biochemical, Pep-AMC substrate, fluorescence; Crimean-Congo hemorrhagic fever virus L polyprotein viral ovarian tumor (vOTU) protease …; inhibition, % at 11.5 µM; 370,000 tested, 0.55% active; further: 0% = vehicle wells with enzyme and 100% = no enzyme wells
Starred values were filed as active, the others as inactive; i = inactive; x = no result given; + = active, no number. A selection: hits, their analogues and other compounds. The true share with any hit is near 3.9%. Unless noted, no stated cut-off is given here; in the data, active means inhibition above about 30%; inactive means the rest.

SMILES | GDH-TPI inh | Vc quorum ag | Mtb FBA inh | CCHFV vOTU inh
CC(=O)N1N=C(c2ccco2)CC1c1cc2cc(C)ccc2nc1Cl (centres undefined) | 3.8 | -0.4 | 2.0 | -11.8
CC(C)Cc1nnc(NC(=O)c2cc([N+](=O)[O-])ccc2N2CCOCC2)s1 | 13.1 | -2.9 | -6.4 | 13.9
COc1cc(/C=N/NC(=S)NCc2ccco2)cc(OC)c1OC | 37.4* | -0.2 | -7.3 | 7.8
Cc1cc(N/N=C2/CCCc3ccccc32)nc2ccccc12 | -3.8 | -2.0 | 5.3 | -6.8
CC(C)CNS(=O)(=O)c1cc(C(=O)OCC(=O)N(C)C2CCS(=O)(=O)C2)c(Cl)cc1Cl (centres undefined) | 2.6 | -8.5 | 1.5 | -4.7
O=C(Cc1ccccc1Cl)Nc1ccc(S(=O)(=O)Nc2nccs2)cc1 | -1.0 | -1.3 | -0.8 | 0.6
COc1ccc(C(=O)NNC(=O)c2cc(C)nc3ccccc23)cc1 | 7.0 | -2.1 | 3.1 | -7.2
O=C(O)c1ccc(N/N=C/C=C/c2ccccc2)cc1 | 33.0* | -0.3 | 2.1 | 2.4
COc1ccc2oc(C(=O)N3CCc4ccccc43)c(C)c2c1 | 8.2 | i | -2.0 | 16.0
CCCCN(CC)CCCNC(=O)C1c2ccccc2C(=O)N(C)C1c1cn(C)c2ccccc12 (centres undefined) | 4.4 | i | -2.7 | 9.0
CC1(C)CC(=O)C2=C(C1)c1c(ccc3ccccc13)NC2c1ccc(OCC(=O)O)cc1 (centres undefined) | 17.8 | -0.4 | + | -205.7
CCCn1c(C)cc(C)c(C#N)c1=O | 16.7 | -0.3 | -5.1 | -6.5
Cc1cc(C(=O)N/N=C/c2ccc(O)c([N+](=O)[O-])c2)n[nH]1 | 42.6* | i | -8.6 | 20.6
C[C@@H]1CN([C@H](C)CO)C(=O)CCCn2nncc2CO[C@@H]1CN(C)S(=O)(=O)c1cn(C)cn1 | -8.2 | -2.1 | -2.5 | 1.8
Cc1oc2c(C)c3oc(=O)c(CCC(=O)NCCCN4CCCC4=O)c(C)c3cc2c1C | 9.0 | -0.4 | 13.7 | -7.7
CC(NCCS(=O)(=O)c1ccc(Cl)cc1)c1cccc(Cl)c1 (centres undefined) | -3.7 | -0.3 | 1.2 | 5.9
O=C(NCC1CCCO1)C(=O)N/N=C\c1ccc2c(c1)OCO2 (centres undefined) | 34.0* | -0.5 | 0.5 | 21.4
CC1=CS/C(=C(/C#N)C(=O)N2CCOCC2)N1c1ccccc1 | 31.6* | i | -5.3 | 7.7
Cc1cc(/C=N/NC(=O)c2cccs2)c(C)n1-c1ccccc1 | 32.7* | -0.4 | -2.6 | -3.1
CN(Cc1ccccc1)C(=O)c1ccccc1NC(=O)c1ccco1 | 7.7 | 3.8 | 7.4 | 3.7
NC(=S)Nc1cccc2cccnc12 | -3.1 | x | 0.5 | -6.1
COc1ccc2c(c1)oc(=O)c1cc(OC)ccc12 | -0.7 | 0.1 | 137.9* | -52.9
Fc1ccc(N2N=C(c3cccs3)CC2c2ccccc2)cc1 (centres undefined) | 6.4 | i | 25.8 | -60.1
O=c1c2c(nc3c(-c4ccc(Cl)cc4)c[nH]n13)CCCC2 | 17.4 | 0.3 | 17.0 | -0.5
COc1ccc(/C=N/NC(=O)c2cccs2)c2ccccc12 | 32.0* | 0.2 | 1.1 | 1.8
SMILES | GDH-TPI inh | Vc quorum ag | Mtb FBA inh | CCHFV vOTU inh
CCOC(=O)Nc1sc(NS(=O)(=O)c2ccccc2)nc1C | 5.5 | x | 2.1 | -6.5
S=c1[nH]nc(-c2ccccc2)n1CC1CCCO1 (centres undefined) | -0.8 | i | 6.8 | -6.0
CC1(C)CC(=O)C2=C(C1)OC(N)=C([N+](=O)[O-])C2c1ccc(F)cc1 (centres undefined) | 8.1 | -0.9 | -0.3 | 6.8
Cc1cc(=O)oc2cc(OCCSCCN3CCCCC3)ccc12 | 36.0* | -0.2 | 26.3 | -17.1
O=C(CSc1nnnn1-c1ccc(Cl)cc1)N1CCNC1=O | 0.0 | i | 2.2 | 15.8
O=C(Nc1nc2ccccc2n1CCN1CCOCC1)c1cn(-c2ccccc2)nc1-c1ccccc1 | 42.1* | i | 1.2 | 14.3
COc1ccc(-c2cc(C(=O)N3CCCCCC3)c3ccccc3n2)cc1 | 14.8 | -2.4 | 150.0* | -145.0
O=C(NN=Cc1ccc(F)c(F)c1)c1ccc(NS(=O)(=O)c2cccs2)cc1 | 45.8* | x | 0.3 | 8.2
O=[N+]([O-])c1cc(Cl)cc(/C=N/Nc2nc3ccccc3s2)c1O | 1.9 | -0.2 | -0.7 | -7.2
CCCCc1nc(SCC(=O)N2CCCC2)c2c(=O)n(C)c(=O)n(C)c2n1 | 5.2 | i | -1.3 | -4.8
Nc1ccc(-c2nc3ccc(N)cc3o2)cc1 | 45.7* | 0.4 | + | -300.4
O=[N+]([O-])c1cccc(N/N=C/c2cc([N+](=O)[O-])ccc2O)c1 | 22.8 | -0.3 | -4.4 | 13.3
COC(=O)c1cc(CC(=O)c2ccc(O)cc2O)c(C)o1 | 35.9* | -0.4 | 1.0 | -2.6
COCCNC(=O)c1c(N)n(CCCn2ccnc2)c2nc3ccccc3nc12 | 15.7 | i | 131.6* | -179.4
Cc1ccccc1OCc1nc(C#N)c(N2CCCC2)o1 | -0.3 | -0.9 | -0.6 | -2.7
O=C(O)c1cccn1Cc1ccccc1F | -6.5 | -0.3 | -0.1 | -12.1
CC(C)(C)OC(=O)NCC(=O)Oc1cc2oc(=O)cc(-c3ccccc3)c2cc1Cl | 12.9 | i | 26.1 | -18.0
O=C(CC(SCCO)c1ccc([N+](=O)[O-])cc1)c1ccco1 (centres undefined) | 31.0* | -0.5 | 0.6 | -1.5
COc1ccc(C(=O)CC(=O)c2ccccc2O)cc1 | 3.7 | i | 171.1* | -135.1
COc1ccc(OC)c(C=NNC(=O)NN=Cc2cc(OC)ccc2OC)c1 | 27.4 | -0.5 | 11.0 | -21.8
Cc1n[nH]c(=O)nc1N/N=C/c1ccc(O)c([N+](=O)[O-])c1 | 42.8* | -0.6 | 0.2 | -0.3
Cc1csc(NC(=O)CSCC(=O)O)c1-c1nc2ccccc2s1 | 34.6* | -0.4 | -0.1 | -0.5
O=c1[nH]ncc(N/N=C\c2ccc(O)cc2O)c1Cl | 38.4* | i | 1.5 | 14.2
COc1ccc(Cl)cc1NC(=S)NCc1ccc(S(N)(=O)=O)cc1 | -3.6 | -0.5 | -2.5 | -1.2
CCN(CC)c1ccc(C=Nc2cccc(S(=O)(=O)N3CCOCC3)c2)c(O)c1 | 61.4* | -13.4 | -1.7 | 14.7
SMILES | GDH-TPI inh | Vc quorum ag | Mtb FBA inh | CCHFV vOTU inh
COc1ccc2c(C)c(Cl)c(=O)oc2c1 | 15.9 | 0.6 | 152.6* | -107.5
COc1ccc(/C=C(\NC(=O)/C=C/c2ccco2)C(=O)NCCc2nc3ccccc3[nH]2)cc1 | 37.1* | -0.3 | -0.3 | -5.8
CCN(C(=O)Cc1ccc(Br)cc1)C1CCCCC1 | -7.5 | -3.0 | 3.8 | 9.2
CCOC(=O)C1CCN(C(=O)Nc2ccc3oc(C)nc3c2)CC1 | -13.3 | -0.1 | -3.3 | 23.3
CCOc1ccc(/C=N/NC(=O)C(=O)NCc2ccco2)cc1 | 33.1* | -0.7 | -1.1 | 9.9
Cc1sc(=NC(=O)c2ccco2)n(C)c1-c1ccccc1 | 38.5* | -1.7 | 0.2 | -7.6
N#Cc1nc(-c2cccs2)oc1NCCc1ccccc1 | 14.5 | -4.5 | + | -199.7
CCOC(=O)N1C/C(=C\c2ccccc2)C(=O)/C(=C/c2ccccc2)C1 | 15.0 | -0.3 | 0.0 | -11.1

Source: PubChem
